# In PubChem BioAssay (EPA / NIEHS):
# The source made the active and inactive calls. Rule for the calls: active = hit-call score of the fitted dose curve at least 0.9, where 1 is the maximum; inactive = score below 0.9.
# Assay: ATG_RORE_CIS: Attagene CIS-FACTORIAL HepG2 Assay for human RAR-related Orphan Receptor Element (RORE) (AID 2282959)
# Details: HepG2 Attagene cis-factorial RORE reporter, mRNA; actives raise or lower the signal
# Protocol: ATG_CIS is a cell-based, multiplexed-readout assay that uses HepG2, a human liver cell line, with measurements taken at 24 hours after chemical dosing in a 24-well plate.ATG_RORE_CIS is one of 52 assay component(s) measured or calculated from the ATG_CIS assay. It is designed to make measurements of mRNA induction, a form of inducible reporter, as detected with fluorescence intensity signals by Reverse transcription polymerase chain reaction (RT-PCR) and Capillary electrophoresis technology.Data from the assay component ATG_RORE_CIS was analyzed into 1 assay endpoint. This assay endpoint, ATG_RORE_CIS, was analyzed with bidirectional fitting relative to DMSO as the negative control and baseline of activity. Using a type of inducible reporter, measures of mRNA for gain or loss-of-signal activity can be used to understand the reporter gene at the transcription factor-level as they relate to the gene RORA and RORB and RORC. Furthermore, this assay endpoint can be referred to as a primary readout, because this assay has produced multiple assay endpoints where this one serves a reporter gene function. To generalize the intended target to other relatable targets, this assay endpoint is annotated to the nuclear receptor intended target family, where the subfamily is orphan.
# Human liver HepG2 cells are transiently transfected with multiple reporter transcription units (MRTUs) in 6-well plates using FuGene 6 reagent (Roche; 3 ml FuGene/1 mg DNA). The MRTU constructs are regulated by a cis-regulating element (promoter). […] A major difference between the CIS and TRANS system is that in CIS activities of endogenous TFs are measured, whereas the TRANS assay evaluates changes in activities of exogenous, chimeric NR-Gal4 proteins. […] At the end of 24 hour incubation, total RNA was isolated using TriZol reagent (Invitrogen). The isolated RNA is then reverse-transcribed using oligo(dT) primer and Mo-MLV reverse transcriptase (Invitrogen) with DNAse I (Ambion) treatment for 30 min. The one-tenth of the produced cDNA was amplified by PCR using Taq DNA polymerase (Invitrogen) and two reporter sequence-specific primers. The PCR products were fluorescently labeled by primer extension with 6-arboxyfluorescein (6-FAM) 5'-labeled reporter sequence-specific primer (2 min at 95 C, 20 s at 68 C and 10 min at 72 C) and these products were digested with 5U of HpaI (New England Biolabs) for 2h at 37 C. The fragments were purified using Qiaquick PCR columns (Qiagen), analyzed on an ABI 3130xL genetic analyzer (Applied Biosystems) with peak positions identified by using a set of X-rhodamine (ROX)-labeled MapMarker1000 molecular weight standards (BioVentures). The raw capillary electrophoresis data was processed using Attagraph software (Attagene).
Compound,AC50,outcome
CCCc1c(OCCCCc2nn[nH]n2)ccc(C(C)=O)c1O,33.2 µM (active),–
CN(C)Cc1cc(C(C)(C)C)c(O)c(C(C)(C)C)c1,–,inactive
Oc1ccc(Oc2ccccc2)cc1,–,inactive
CCCCCC1CCCC(=O)O1 (stereo not given),–,inactive
C=C1CC[C@H]2C[C@@H]1C2(C)C,–,inactive
N#CCN(CC#N)CCN(CC#N)CC#N,–,inactive
c1ccc2c(c1)Oc1ccccc1S2,–,inactive
CN(C)c1ccc(C(c2ccccc2)c2ccc(N(C)C)cc2)cc1,–,inactive
[O-][n+]1ccc(Cl)cc1,–,inactive
Clc1ccccn1,–,inactive
CC/C=C/CCO,–,inactive
C/C=C(\C)C(=O)OCC/C=C\CC,–,inactive
O=C(O)/C=C\C(=O)O,–,inactive
Cc1ccccc1S(=O)(=O)O,–,inactive
C=CC(C)(CCC=C(C)C)OC(=O)c1ccccc1 (stereo not given),–,inactive
OCCc1ccccn1,–,inactive
Nc1nnc(-c2ccc([N+](=O)[O-])o2)o1,–,inactive
C=CCOCC(CC)(CO)COCC=C,–,inactive
CC1=NN(c2cc(Cl)c(S(=O)(=O)O)cc2Cl)C(=O)C1N=Nc1ccc(S(=O)(=O)O)cc1 (stereo not given),–,inactive
CC(C)CC(=O)CC(C)CC(C)C (stereo not given),–,inactive

Compound,AC50,outcome
CNC[C@H](O)[C@@H](O)[C@H](O)[C@H](O)CO,–,inactive
C=C(C)C(=O)OCC1CCCO1 (stereo not given),–,inactive
Cc1cc(-n2nc3ccc(Cl)cc3n2)c(O)c(C(C)(C)C)c1,–,inactive
O=C(c1ccccc1)c1ccccc1O,–,inactive
NC(=O)c1ccc([N+](=O)[O-])cc1Cl,–,inactive
CC[N+](CC)(CC(=O)Nc1c(C)cccc1C)Cc1ccccc1 (tested in a mixture with another compound),–,inactive
O=C(O)c1nc(Cl)c(Cl)c(Cl)c1Cl,–,inactive
C[Si](C)(C)O[Si](C)(C)O[Si](C)(C)C,–,inactive
CCCCOC(=O)COc1ccc(Cl)cc1Cl,–,inactive
CC/C=C\CC1=C(C)CCC1=O,–,inactive
CCC(C)=NO,–,inactive
NC(=O)c1ccc(N)cc1,–,inactive
CCCCCCCC#N,–,inactive
O=C(O)/C=C/C(=O)O,–,inactive
O=[N+]([O-])c1ccc2nc[nH]c2c1,–,inactive
CCC(=O)OCc1ccc(OC)cc1,–,inactive
C=CCOC(=O)C(=C)C,–,inactive
CCCC(=O)OC/C=C(\C)CCC=C(C)C,–,inactive
CCCCCCC1CCCC(=O)O1 (stereo not given),19.8 µM (active),–
CN(C)N=Nc1ccccc1,–,inactive
